Test results published in PubChem BioAssay (NCATS).
Results filed as inconclusive are left out. Unmarked numbers belong to inactive results. Activity calls are given as the source filed them. Calls come from the whole dose curve; as a rule, active = well fitted curve in the direction sought with a large enough effect; inconclusive = small, poorly fitted or top-dose-only effect, or another doubt; inactive = no such curve, though single readings can be large; an effect the other way counts as inactive or inconclusive.

Tests used:
[1] = Quantitative High-Throughput drug screen in 47 multiple myeloma cell lines against the NCATS MIPE library collection: KMS12BM_JCRB cell viability assay (AID 1918971); note: nearly all actives have a fitted effect of over 35% in size
How it was run: (§1)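 qHTS of the MIPE 4.0 collection: 500 myeloma cells/well, 48 h drug exposure at 37C in 5% CO2, then CellTiter-Glo for 5 min at room temperature before luminescence reading.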

[2] = Quantitative High-Throughput drug screen in 47 multiple myeloma cell lines against the NCATS MIPE library collection: KMS12PE_JCRB cell viability assay (AID 1918972); note: nearly all actives have a fitted effect of over 30% in size
How it was run: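 Inhibition of cell viability is measured here. Each line was plated at 500 cells per well, treated with MIPE 4.0 drugs, kept 48 hours at 37C, then assayed for ATP content by CellTiter-Glo luminescence.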

[3] = Quantitative High-Throughput drug screen in 47 multiple myeloma cell lines against the NCATS MIPE library collection: KMS20_JCRB cell viability assay (AID 1918973); note: nearly all actives have a fitted effect of over 45% in size
How it was run: (§2)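 Myeloma cell lines, 500 cells per well, exposed to MIPE 4.0 library compounds for 48 h at 37C, 5% CO2. Viability from ATP by CellTiter-Glo luminescence; normalised to DMSO (100%) and media-only (0%) wells.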

[4] = Quantitative High-Throughput drug screen in 47 multiple myeloma cell lines against the NCATS MIPE library collection: NCIH929_DSMZ cell viability assay (AID 1918978); note: nearly all actives have a fitted effect of over 35% in size
How it was run: (§3)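 ATP-based luminescence (CellTiter-Glo, 5 min RT incubation) quantified surviving cells following two days' treatment with MIPE 4.0 agents at 37 °C, 5% CO2.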

[5] = Quantitative High-Throughput drug screen in 47 multiple myeloma cell lines against the NCATS MIPE library collection: OCIMY1_PLB cell viability assay (AID 1918979); note: nearly all actives have a fitted effect of over 35% in size
How it was run: as §3

[6] = Quantitative High-Throughput drug screen in 47 multiple myeloma cell lines against the NCATS MIPE library collection: MM1S_ATCC cell viability assay (AID 1918980); note: nearly all actives have a fitted effect of over 45% in size
How it was run: as §3

[7] = Quantitative High-Throughput drug screen in 47 multiple myeloma cell lines against the NCATS MIPE library collection: OCIMY5_PLB cell viability assay (AID 1918988); note: nearly all actives have a fitted effect of over 65% in size
How it was run: as §3

[8] = Quantitative High-Throughput drug screen in 47 multiple myeloma cell lines against the NCATS MIPE library collection: OPM1_PLB cell viability assay (AID 1918989); note: nearly all actives have a fitted effect of over 40% in size
How it was run: as §3

[9] = Quantitative High-Throughput drug screen in 47 multiple myeloma cell lines against the NCATS MIPE library collection: SKMM1_PLB cell viability assay (AID 1919863); settings: SKMM1 myeloma viability, CellTiter-Glo ATP, 48 h; viability: hits give low values; note: nearly all actives have a fitted effect of over 35% in size
How it was run: as §3

[10] = Quantitative High-Throughput drug screen in 47 multiple myeloma cell lines against the NCATS MIPE library collection: U266_ATCC cell viability assay (AID 1919864); note: nearly all actives have a fitted effect of over 35% in size
How it was run: as §3

[11] = Quantitative High-Throughput drug screen in 47 multiple myeloma cell lines against the NCATS MIPE library collection: KMS26_JCRB cell viability assay (AID 1918975); note: nearly all actives have a fitted effect of over 45% in size
How it was run: as §1

[12] = Quantitative High-Throughput drug screen in 47 multiple myeloma cell lines against the NCATS MIPE library collection: MMM1_PLB cell viability assay (AID 1918976); note: nearly all actives have a fitted effect of over 35% in size
How it was run: as §3

[13] = Quantitative High-Throughput drug screen in 47 multiple myeloma cell lines against the NCATS MIPE library collection: MOLP8_DSMZ cell viability assay (AID 1918977); note: nearly all actives have a fitted effect of over 45% in size
How it was run: as §3

[14] = Quantitative High-Throughput drug screen in 47 multiple myeloma cell lines against the NCATS MIPE library collection: MM1R_ATCC cell viability assay (AID 1918981); note: nearly all actives have a fitted effect of over 35% in size
How it was run: as §3

[15] = Quantitative High-Throughput drug screen in 47 multiple myeloma cell lines against the NCATS MIPE library collection: LP1_DSMZ cell viability assay (AID 1918982); note: nearly all actives have a fitted effect of over 35% in size
How it was run: as §3

[16] = Quantitative High-Throughput drug screen in 47 multiple myeloma cell lines against the NCATS MIPE library collection: KMS28PE_JCRB cell viability assay (AID 1918983); note: nearly all actives have a fitted effect of over 35% in size
How it was run: as §3

[17] = Quantitative High-Throughput drug screen in 47 multiple myeloma cell lines against the NCATS MIPE library collection: KMS34_JCRB cell viability assay (AID 1918985); note: nearly all actives have a fitted effect of over 40% in size
How it was run: as §3

[18] = Quantitative High-Throughput drug screen in 47 multiple myeloma cell lines against the NCATS MIPE library collection: OCIMY7_PLB cell viability assay (AID 1918987); settings: OCI-MY7 myeloma viability, CellTiter-Glo ATP, 48 h; viability (% of DMSO): at 45.8 µM (top of the series); note: nearly all actives have a fitted effect of over 65% in size
How it was run: as §3

[19] = Quantitative High-Throughput drug screen in 47 multiple myeloma cell lines against the NCATS MIPE library collection: KMS21BM_JCRB cell viability assay (AID 1918974); settings: ATP luminescence, 48 h; viability: at 45.8 µM (top of the series)
How it was run: as §2

[20] = Quantitative High-Throughput drug screen in 47 multiple myeloma cell lines against the NCATS MIPE library collection: L363_DSMZ cell viability assay (AID 1918984); settings: L363 myeloma viability, CellTiter-Glo ATP luminescence, 48 h; viability (% of control): at 45.8 µM (top of the series); note: nearly all actives have a fitted effect of over 40% in size
How it was run: as §3
Potency is the fitted concentration of half-maximal effect.

For CNC(=O)c1cc(COc2nnc(Nc3ccc(Cl)cc3)c3ccoc23)ccn1, the Potency [1] was 26.4 µM (active), the Potency [2] was 6.62 µM (active) and the Potency [3] was “inactive”. The Potency [4] was “inactive”, the Potency [5] was 23.5 µM (active) and the Potency [6] was “inactive”. The Potency [7] was 20.9 µM (active), the Potency [8] was “inactive” and the Potency [9] was 23.5 µM (active). For the same molecule, the Potency [10] was “inactive”.
With CC1(C)C(N(O)C(=O)Nc2ccc(Cl)cc2)N(c2ccc(Cl)cc2)C(=O)N1CC(=O)NN=CC=Cc1ccc([N+](=O)[O-])o1 (centres undefined) the Potency [1] was 8.33 µM (active), the Potency [2] was “inactive” and the Potency [11] was 8.33 µM (active). The Potency [12] was 14.8 µM (active), the Potency [13] was 3.72 µM (active) and the Potency [4] was 7.43 µM (active). The Potency [5] was 8.33 µM (active), the Potency [6] was 9.35 µM (active) and the Potency [14] was 5.26 µM (active). For the same molecule, the Potency [15] was 16.6 µM (active), the Potency [16] was 8.33 µM (active) and the Potency [17] was 7.43 µM (active). For the same molecule, the Potency [18] was 5.9 µM (active), the Potency [7] was 7.43 µM (active) and the Potency [8] was 11.8 µM (active). The Potency [9] was 13.2 µM (active) and the Potency [10] was 10.5 µM (active).
With OCCn1cc(-c2ccc3c(c2)CCC3=NO)c(-c2ccncc2)n1 the Potency [1] was “inactive”, the Potency [2] was “inactive” and the Potency [19] was 8.33 µM (active). The Potency [13] was 0.0662 µM (active), the Potency [4] was 20.9 µM (active) and the Potency [5] was “inactive”. The Potency [6] was 26.4 µM (active), the Potency [16] was “inactive” and the Potency [17] was “inactive”. The Potency [8] was “inactive” and the Potency [10] was 23.5 µM (active).
In the case of CCOc1ccccc1N=Nc1c(C)[nH]n(-c2nc(-c3ccccc3)cs2)c1=O, the Potency [1] is reported as 16.6 µM (active), the Potency [2] is reported as 18.7 µM (active) and the Potency [19] is reported as “inactive”. The Potency [11] was 4.18 µM (active), the Potency [12] was 8.33 µM (active) and the Potency [4] was 0.264 µM (active). For the same molecule, the Potency [5] was 7.43 µM (active), the Potency [6] was 13.2 µM (active) and the Potency [14] was 3.32 µM (active). The Potency [17] was “inactive”, the Potency [7] was 1.18 µM (active) and the Potency [9] was 2.96 µM (active). The Potency [10] was 8.33 µM (active).
For CC(C)C[C@@H](C(=O)N[C@H](C(=O)OC1CCCC1)c1ccccc1)[C@H](O)C(=O)NO, the Potency [1] was 18.7 µM (active), the Potency [2] was 2.09 µM (active) and the Potency [11] was 18.7 µM (active). The Potency [12] was 23.5 µM (active), the Potency [13] was 23.5 µM (active) and the Potency [4] was 18.7 µM (active). For the same molecule, the Potency [5] was 16.6 µM (active), the Potency [6] was 20.9 µM (active) and the Potency [14] was 18.7 µM (active). For the same molecule, the Potency [18] was 14.8 µM (active), the Potency [7] was 20.9 µM (active) and the Potency [9] was 20.9 µM (active).
With N#CC1(c2cccc(C(=O)Nc3cc(Oc4ccc5nc(NC(=O)C6CC6)sc5n4)ccc3F)c2Cl)CC1 the Potency [1] was 13.2 µM (active), the Potency [2] was 2.09 µM (active) and the Potency [3] was 0.469 µM (active). For the same molecule, the Potency [4] was 6.62 µM (active), the Potency [5] was 0.332 µM (active) and the Potency [14] was 14.8 µM (active). The Potency [17] was “inactive”, the Potency [9] was 2.96 µM (active) and the Potency [10] was 5.26 µM (active).
For CC[C@H](C=C[C@@H](C)[C@H]1CC[C@H]2[C@@H]3CC=C4C[C@@H](O)CC[C@]4(C)[C@@H]3CC[C@]12C)C(C)C, the Potency [1] was “inactive”, the Potency [2] was “inactive” and the Potency [3] was “inactive”. The Potency [4] was “inactive”, the Potency [5] was “inactive” and the Potency [6] was “inactive”. The Potency [14] was “inactive”, the Potency [15] was “inactive” and the Potency [20] was “inactive”. For the same molecule, the Potency [17] was “inactive”, the Potency [8] was “inactive” and the viability [9] was 119%. The Potency [10] was “inactive”.
For OC[C@H]1O[C@@H](O[C@H]2[C@@H](O)[C@@](O)(CO)O[C@@H]2CO)[C@H](O)[C@@H](O)[C@@H]1O, the Potency [1] was “inactive”, the Potency [2] was “inactive” and the Potency [11] was “inactive”. For the same molecule, the Potency [12] was 3.72 µM (active), the Potency [4] was “inactive” and the Potency [5] was “inactive”. The Potency [6] was “inactive”, the Potency [14] was “inactive” and the Potency [15] was “inactive”. The Potency [16] was “inactive”, the Potency [20] was “inactive” and the Potency [17] was “inactive”. The Potency [18] was “inactive”, the Potency [7] was “inactive” and the Potency [8] was “inactive”.
For COc1cc([C@H]2Oc3cc([C@H]4Oc5cc(O)cc(O)c5C(=O)[C@H]4O)ccc3O[C@H]2CO)ccc1O, the Potency [1] was 10.5 µM (active), the Potency [2] was “inactive” and the Potency [11] was 16.6 µM (active). The Potency [12] was 7.43 µM (active), the Potency [4] was 23.5 µM (active) and the Potency [5] was 20.9 µM (active). The Potency [6] was 9.35 µM (active), the Potency [14] was 23.5 µM (active) and the Potency [16] was 20.9 µM (active). The Potency [20] was “inactive”, the Potency [17] was 20.9 µM (active) and the Potency [18] was 8.33 µM (active). The Potency [7] was 10.5 µM (active), the Potency [8] was 14.8 µM (active) and the Potency [9] was 23.5 µM (active).
For O=C(CO)N1CCC(c2[nH]nc(-c3ccc(Cl)cc3)c2-c2ccncn2)CC1, the Potency [1] was 0.935 µM (active), the Potency [2] was “inactive” and the Potency [11] was “inactive”. For the same molecule, the Potency [12] was 0.148 µM (active), the Potency [4] was “inactive” and the Potency [5] was “inactive”. The Potency [6] was 20.9 µM (active), the Potency [14] was 0.662 µM (active) and the Potency [15] was “inactive”. The Potency [16] was 0.332 µM (active), the Potency [17] was “inactive” and the Potency [8] was 3.32 µM (active). For the same molecule, the Potency [10] was “inactive”.
With Cc1cc(CS(=O)(=O)c2ccccc2)cc(OCc2ccc(CN3CCC[C@H]3CO)cc2)c1 the Potency [1] was 16.6 µM (active), the Potency [2] was 16.6 µM (active) and the Potency [19] was 1.18 µM (active). The Potency [11] was 5.26 µM (active), the Potency [12] was 13.2 µM (active) and the Potency [4] was “inactive”. The Potency [5] was “inactive”, the Potency [6] was 4.69 µM (active) and the Potency [17] was “inactive”. The Potency [8] was 20.9 µM (active).
For CNC(=O)[C@H](CC1=CN=C2C=CCC=C12)NC(=O)[C@@H](CC(=O)NO)CC(C)C, the Potency [1] was “inactive”, the Potency [2] was 0.105 µM (active) and the Potency [19] was 0.105 µM (active). For the same molecule, the Potency [11] was “inactive”, the Potency [4] was 23.5 µM (active) and the Potency [5] was “inactive”. For the same molecule, the Potency [6] was 3.32 µM (active), the Potency [15] was “inactive” and the Potency [20] was 0.059 µM (active). The Potency [8] was “inactive” and the viability [9] was 109%.
